# PubChem BioAssay AID560 (The Scripps Research Institute Molecular Screening Center, 2006)
# Hit rate of the full screen: of about 65,000 compounds, about 980 (1.5%) were called active. This excerpt belongs to a sample that is enriched for actives. Unmarked numbers belong to inactive results.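 How the source made its calls: active means activation above the mean of all tested compounds plus 3 SD (cut at about 49% in these data); inactive means the rest.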
# Biological target: Nuclear receptor ROR-alpha (Homo sapiens) (UniProt P35398)
# Sequence (P35398 whole entry, looked up): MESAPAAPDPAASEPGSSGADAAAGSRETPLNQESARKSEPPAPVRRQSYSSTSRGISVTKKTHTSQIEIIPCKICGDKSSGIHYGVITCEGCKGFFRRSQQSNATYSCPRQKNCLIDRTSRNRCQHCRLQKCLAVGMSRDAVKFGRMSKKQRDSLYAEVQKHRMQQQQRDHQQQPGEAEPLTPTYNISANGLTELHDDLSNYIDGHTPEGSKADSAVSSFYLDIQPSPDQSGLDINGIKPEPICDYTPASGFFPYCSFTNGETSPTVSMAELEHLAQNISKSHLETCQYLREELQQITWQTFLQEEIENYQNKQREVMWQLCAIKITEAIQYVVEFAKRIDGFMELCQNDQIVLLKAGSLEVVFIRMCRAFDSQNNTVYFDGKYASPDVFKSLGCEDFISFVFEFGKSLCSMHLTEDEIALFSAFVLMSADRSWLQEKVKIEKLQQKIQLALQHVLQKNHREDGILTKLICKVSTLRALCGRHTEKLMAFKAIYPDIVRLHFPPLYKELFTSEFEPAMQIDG
# Test: activators of orphan receptor RORA, primary screen, cell-based, luminescence (AID 560);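 further: 0% = DMSO-treated RORA cells and 100% = added signal equal to DMSO minus mock-transfected cells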
# Conditions: CHO-K1 Gal4-RORA LBD luciferase reporter, at 10 µM, active compounds read high, percent increase over mock-subtracted basal signal
row,Compound,activation
1,C=CCSc1nc2ccccc2[nH]1,6.3%
2,O=C(c1ccco1)N(Cc1nc2ccccc2c(=O)[nH]1)C1CCCC1,-21.9%
3,c1ccc2c(c1)OCC(CNc1ncnc3nc[nH]c13)O2 (stereo not drawn),20.1%
4,Cc1cccc(NC(=O)COc2ccccc2C)n1,-18.4%
5,O=C(O)C1CCCCC1C(=O)Nc1ccc(Cl)cc1 (stereo not drawn),-6.2%
6,COC(=O)c1ccc(NC(=O)c2ccco2)cc1,77.4% (active)
7,O=C(Nc1ccc(Cl)cn1)Nc1cccs1,42.6%
8,O=C(Nc1nn(Cc2ccccc2F)cc1Br)c1cccs1,-5.3%
9,CC(=O)Nc1ccc(NC(=O)CN2CCCC(C)C2)c(Cl)c1 (stereo not drawn),7.9%
10,Cn1c(SCC(=O)c2cccs2)nnc1-c1ccco1,20.4%
11,COCc1nc2ccccc2n1Cc1ccccc1Br,-6.2%
12,COc1cccc(OCC(=O)Nc2ccccc2C(N)=O)c1,1.9%
13,COc1ccc(N=Cc2c(O)[nH]c3ccccc23)cc1OC,55.7% (active)
14,O=C(O)CSCc1nc2ccccc2s1,18.2%
15,COc1ccc(OCCCON2C(=O)c3ccccc3C2=O)cc1,-11.1%
16,CC(C)NS(=O)(=O)c1ccc(NC(=O)c2cccnc2)cc1,25.4%
17,CCN(CC)S(=O)(=O)c1cccc(C(=O)Nc2ccccc2)c1,2.7%
18,COc1cc(C2C(C#N)=C(N)Oc3n[nH]c(-c4ccccn4)c32)cc(OC)c1OC (stereo not drawn),7.4%
19,CC(Cc1cccs1)NC(=O)NC1CCCCC1 (stereo not drawn),31.7%
20,O=C(Nc1ccc(Cl)cn1)c1cnn2cccnc12,62% (active)
21,COc1ccc(C)c2sc(=NC(=O)c3ccc(C#N)cc3)n(C)c12,84.6% (active)
22,CC(C)CC(=O)N=C1SC2CS(=O)(=O)CC2N1CCc1ccccc1 (stereo not drawn),-3.3%
23,COc1cc(OC)c(C(=O)NC2CCCCCC2)cc1OC,-17%
24,CCOC(=O)c1c(NC(=O)c2ccc(Br)o2)sc2c1CCCC2,10.7%
25,Cc1ccc(Cc2nc(-c3cccc(C)c3)no2)cc1,51.5% (active)
26,CN(Cc1ccccc1)Cc1ccccc1F,5.2%
27,Cc1cc(C(=O)OCC(=O)NCc2ccco2)c(C)n1-c1ccccc1,61.4% (active)

row,Compound,activation
1,COC(=O)c1c(NC(=O)c2cccs2)sc2c1CCCC2,19.4%
2,Cn1c(=O)c(C(=O)Nc2ncccn2)c(O)c2ccccc21,61% (active)
3,O=C(Nc1ccc(-c2nnc(-c3ccccc3)o2)cc1)C1CCCO1 (stereo not drawn),32.9%
4,CCc1c(C)sc(NC(=O)OC)c1C(=O)N1CCOCC1,-6.7%
5,COCCn1nnnc1CN1CCC(NC(=O)Nc2cccc(OC)c2)CC1,-9%
6,COc1ccc(C(=O)Nc2ccc3c(c2)OCO3)cc1OC,69.8% (active)
7,CCCS(=O)(=O)N1CCN(C(=O)c2cccs2)CC1,-4.5%
8,Cc1ccccc1Nc1nc(N)nc(CN2CCN(c3ccccn3)CC2)n1,-2.8%
9,CC1CCC(NC(=O)c2ccc(N3CCCC3=O)cc2)CC1 (stereo not drawn),61.7% (active)
10,Cc1ccc(-c2noc(CN3CCN(Cc4ccccc4)CC3)n2)cc1,-1.1%
11,CCS(=O)(=O)n1nc(-c2ccccc2)nc1SCc1ccccc1,32.6%
12,C=CCOC(=O)C1=C(C)OC(N)=C(C#N)C1c1ccc(F)cc1 (stereo not drawn),-35.4%
13,Cc1ccc(C)c(NC(=O)C2CCCN2C(=O)OC(C)(C)C)c1 (stereo not drawn),-9%
14,CCOC(=O)NCc1ccc2c(c1)OCO2,-14.5%
15,CC(C)(C)NC(=O)Cn1nnc(-c2ccccc2Cl)n1,65.9% (active)
16,N#Cc1nc(-c2ccc(OCc3ccccc3)cc2)oc1NCCCN1CCOCC1,17%
17,COC(=O)c1cccc(NC(=O)CN2CCC(NC(=O)c3cc(OC)c(OC)c(OC)c3)CC2)c1,17.2%
18,COC(=O)C(C)Sc1ccc2nnc(-c3cccc(F)c3)n2n1 (stereo not drawn),-8%
19,O=c1oc2cc(O)ccc2cc1-c1ccc(F)cc1,61.8% (active)
20,CN(c1ccc(C(=O)NCCC2=CCCCC2)cc1)S(C)(=O)=O,63% (active)
21,Cc1ccnc(NC(=O)c2ccc(NC(=O)c3ccco3)cc2)c1,29.2%
22,COCc1nnc(NC(=O)CS(=O)(=O)Cc2ccccc2)s1,-0.8%
23,Cc1ccc(C(=O)N2CCN(C3CCCCC3)CC2)s1,-13.8%
24,O=C(c1cc(-c2ccccc2O)on1)N1CCCC1,18.2%
25,Cn1nnc(NC(=O)CSc2ncn[nH]2)n1,-7.4%
26,O=C(Nc1nncs1)c1ccccc1NS(=O)(=O)c1cccs1,2.5%
